Data on 48 compounds can be found in PubChem BioAssay AID2685 (National Center for Advancing Translational Sciences (NCATS), 2010).

About 2,100 (0.66%) of roughly 320,000 compounds were called active. Another 53% or so got no clear call; they are omitted. This is one part of a sample in which actives are shown more often than they occur. Calls come from the whole dose curve; as a rule, active = well fitted inhibition curve with a large enough effect in the signal ratio, with a control signal flat (not every such curve was filed as active); inconclusive = small, poorly fitted or top-dose-only effect, or effect the other way, or a change in a side signal; inactive = flat fitted curve, though single readings scatter; the % refers to the signal ratio.
Potency is the fitted concentration of half-maximal effect.

The assay is described as follows: qHTS Assay for Lipid Storage Modulators in Drosophila S3 Cells.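 For cell number change: cells counted by Cell Tracker Red CMTPX staining in the red channel.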 For lipid storage change, negative = inhibition: % is set by controls: 0 for no effect and ±100 for the full control effect. The settings on record: BODIPY lipid droplet fluorescence, 18-24 h, cells fed with added oleic acid; cell number change: measured here: cell count max response; series mostly up to 46.1 µM; lipid storage change, negative = inhibition: at the top concentration. The gist of the method: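 Laser-scanning cytometry quantifies lipid droplet accumulation (500–530 nm total intensity; droplet/cell object ratio) in oleic acid-fed (400 uM added) Drosophila S3 cells treated with a concentration series. 20 uM Triacsin C defined 100% inhibition.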
For orientation: In qHTS, concentration-response curves come from the screen itself.
Take `NC(=O)c1nsc(C(=O)N(Cc2ccco2)C(C(=O)NCc2ccc(F)cc2)c2ccc(O)cc2)c1N` (centres undefined): the compound was called inactive.

Turning to `O=C(NC(CCl)c1ccccc1)c1ccc(Cl)cc1` (centres undefined), the “lipid storage change, negative = inhibition” value is 1.15% (inactive) and the cell number change was 13.4%.

With `Cn1c(CCNC(=O)c2ccc(Cl)cc2)n[nH]c1=S`, the “lipid storage change, negative = inhibition” value is -23.5% (inactive) and the cell number change was -13.4%.

Regarding `COC(=O)c1ccc(-c2ccc(/C=N/N3C(=O)C4C5C=CC(C6CC56)C4C3=O)o2)cc1` (centres undefined), the Potency is 20.6 µM (active) and the cell number change came to 4.78%.

For `Cc1nnc(SCc2ccc(F)cc2)s1`, the Potency is 2.06 µM (active) and the cell number change was -1.22%.

Take `CC(=O)c1ccc(NC2OC(CO)C(O)C(O)C2O)cc1` (centres undefined): the Potency is 32.6 µM (active) and the cell number change amounted to -9.97%.

Regarding `O=C(COC(=O)CSc1cc(Cl)ccc1Cl)Nc1ncc(C(F)(F)F)cc1Cl`, the “lipid storage change, negative = inhibition” value was 5.87% (inactive) and the cell number change was determined as 1.5%.

With `O=C(c1ccc(F)cc1)C1CCN(Cc2ccc(F)cc2)CC1`, the “lipid storage change, negative = inhibition” value is 23.9% (inactive) and the cell number change is 16.1%.

Regarding `COc1ccc(N2CCN(C(=O)c3ccc(CNS(=O)(=O)c4cc(C)ccc4C)cc3)CC2)cc1`, the Potency is 7.31 µM (active) and the cell number change came to -25.1%.

For the compound `O=C(CSC1=NS(=O)(=O)c2cc(F)ccc2N1)Nc1ccccc1F`, the outcome is “inactive [at 0.0737 µM]”.

`CCCc1ccc(OCCNC(=O)C2CCCCC2)cc1`: the “lipid storage change, negative = inhibition” value was 10.9% (inactive) and the cell number change was found to be -6.51%.

`CC(C)COc1ccc(C/C(N)=N/n2cnnc2)cc1`: the Potency is 20.6 µM (active) and the cell number change is -24.2%.

Regarding `CCOc1ccc(Nc2cc3n(c(=O)n2)CCc2cc(OC)c(OC)cc2-3)cc1`, the “lipid storage change, negative = inhibition” value is -11.1% (inactive) and the cell number change is -17.4%.

As for `O=C(Cc1cccc2ccccc12)Nc1ccc(N2CCOCC2)cc1`, the “lipid storage change, negative = inhibition” value was -10.4% (inactive) and the cell number change was found to be -1.09%.

Consider `COC(c1ccccc1)c1nnc(CCC(=O)NCCc2ccc(Cl)cc2)o1` (centres undefined), for which the Potency is 14.6 µM (active) and the cell number change came to -7.97%.

Take `COc1ccc2c(c1)c(CC(=O)O)c(C)n2C(=O)c1ccc(Cl)cc1`: the “lipid storage change, negative = inhibition” value is -2.62% (inactive) and the cell number change was 3.94%.

On to `COc1cccc(C2/C(=C(\O)c3c(C)nc4c(C)cccn34)C(=O)C(=O)N2CCCN(C)C)c1` (centres undefined), for which the “lipid storage change, negative = inhibition” value was 6.42% (inactive) and the cell number change was found to be -2.27%.

Regarding `C[C@H](NC(=O)c1nc[nH]c1C(=O)NCc1ccccc1)C(=O)OC(C)(C)C`, the “lipid storage change, negative = inhibition” value was -10.5% (inactive) and the cell number change turned out to be -10.1%.

As to `CCCCC[C@H]1CN(CCc2ccccc2)C(=O)[C@@H]1CC(=O)NCc1ccc(OC)cc1`, the “lipid storage change, negative = inhibition” value is -6.03% (inactive) and the cell number change came out at -13.8%.

Turning to `Cc1ccc(CS(=O)(=O)c2ncc(Cl)c(C(=O)Nc3nnc(C(C)C)s3)n2)cc1`, the result was inactive and the cell number change was found to be -27.5%.

On to `Cc1ccc2c(n1)CC(C)(C)C/C2=N\O`, for which the “lipid storage change, negative = inhibition” value is 2.92% (inactive) and the cell number change was determined as 3.94%.

Turning to `CCCc1cc(=O)oc2cc(OCC(=O)NCCc3ccc(S(N)(=O)=O)cc3)ccc12`, the call was inactive and the cell number change worked out at -10.3%.

Take `O=C1NC(c2ccccc2Cl)Nc2ccccc21` (centres undefined): the result was inactive and the cell number change came to -2.9%.

On to `CCn1c(CSc2nc(C)cs2)nc2cc(S(=O)(=O)N(C)C)ccc21`, for which the “lipid storage change, negative = inhibition” value is -12.7% (inactive) and the cell number change was -5.93%.

`COc1ccc(OC)c(CNC(=O)C2CCCN(c3ncnc4c3nc3n4CCCCC3)C2)c1` (centres undefined): the Potency is 2.31 µM (active) and the cell number change was found to be -11.8%.

Take `CN(CCOc1ccc(F)cc1)Cc1ccccc1`: the “lipid storage change, negative = inhibition” value was 11.2% (inactive) and the cell number change is 11.7%.

Consider `CN(C(=O)CCn1c(=S)oc2ccccc21)c1ccc(F)cc1`, for which the “lipid storage change, negative = inhibition” value is 7.47% (inactive) and the cell number change was 7.52%.

As to `Cc1ccc(NC(=S)N/C(=N/S(=O)(=O)c2ccccc2)c2ccccc2)cc1`, the result was inactive.

For `CN(C)S(=O)(=O)c1ccc(NC=C(C#N)C#N)cc1`, the “lipid storage change, negative = inhibition” value is -23.2% (inactive) and the cell number change was -16.2%.

On to `CCCCCC(=O)N1CCN(CCN=CC2=C(O)CC(c3cccs3)CC2=O)CC1` (centres undefined), for which the “lipid storage change, negative = inhibition” value is -4.09% (inactive) and the cell number change is 0.809%.

`Cc1cc(=O)oc2cc(OC(C)C(=O)Nc3ccc(N4CCOCC4)cc3)ccc12` (centres undefined): the “lipid storage change, negative = inhibition” value is 20.2% (inactive).

With `COC(=O)c1c(NC(=O)c2ccco2)sc2c1CCC2`, the “lipid storage change, negative = inhibition” value was 0.361% (inactive) and the cell number change is 3.65%.

For the compound `COc1ccc(Br)cc1/C=N/n1c(C)nc2ccccc2c1=O`, the Potency was 3.66 µM (active) and the cell number change was -4.17%.

As to `CC(C(=O)NCC1(c2ccccc2)CCCC1)N1CCOCC1` (centres undefined), the outcome was inactive and the cell number change was 9.07%.

In the case of `O=C(CNC(=O)C1CCCCC1)Nc1cc(Cl)cc(Cl)c1`, the “lipid storage change, negative = inhibition” value is -17% (inactive).

Turning to `COc1ccc(C)cc1NC(=O)C1CCCN(S(=O)(=O)c2cccc3cccnc23)C1` (centres undefined), the compound was called inactive and the cell number change was 19.9%.

In the case of `CCCNc1ccc(S(=O)(=O)N(CC)CC)cn1`, the result was inactive and the cell number change came out at 5.83%.

`CCCCn1c(SCC(=O)N2CCc3ccccc32)nnc1-c1ccncc1`: the “lipid storage change, negative = inhibition” value was -8.27% (inactive) and the cell number change was -7.69%.

As for `CCOc1c(CNc2nnnn2C)cccc1OC`, the “lipid storage change, negative = inhibition” value is 5.04% (inactive) and the cell number change came out at 15.4%.

With `O=C1C(Cl)=C(N2CCOCC2)C(=O)N1c1ccccc1F`, the compound was called inactive and the cell number change turned out to be -18.5%.

For `COc1cc(OC)cc(C(=O)N2CCN(C(=O)c3ccc(OC)c(OC)c3)CC2)c1`, the “lipid storage change, negative = inhibition” value is 2.98% (inactive) and the cell number change is 14.7%.

On to `CC(C)C12CN3CC(C(C)C)(CN(C1)C3(C)C)C2=O`, for which the “lipid storage change, negative = inhibition” value was 28.2% (inactive) and the cell number change was 8.23%.

Regarding `COc1ccc(OC)c(NC(=O)CCN2C(=O)c3cccc([N+](=O)[O-])c3C2=O)c1`, the compound was classed as inactive and the cell number change came to 12.8%.

As for `Cn1cc([N+](=O)[O-])c(C(=O)Nc2ccc(Br)cn2)n1`, the “lipid storage change, negative = inhibition” value was 1.79% (inactive).

Turning to `O=C(CNc1cccc2ccccc12)N/N=C/c1ccc([N+](=O)[O-])cc1`, the “lipid storage change, negative = inhibition” value was -3.45% (inactive) and the cell number change is -4.75%.

For `Cc1cc(C)c(CN2CCC(N3CCC(C(=O)NCC4CCCO4)CC3)CC2)cc1C` (centres undefined), the compound was classed as inactive.

As to `CCCN(CC1CC1)C(=O)COC(=O)c1oc2ccc(OCC)cc2c1C`, the Potency was 4.61 µM (active) and the cell number change was 2.78%.

On to `COc1ccc(C(=O)Nc2ccc(C(F)(F)F)n(C)c2=O)cc1`, for which the “lipid storage change, negative = inhibition” value was 16.1% (inactive) and the cell number change was found to be 6.54%.
